Assay results reported in PMC8384837, “Expanding the binding specificity for RNA recognition by a PUF domain”.

These sequences were tested against PUM1 PUF domain R5-RFV (Homo sapiens, UniProt Q14671 828-1176, C1007R;R1008F;Q1011V) (assay: yeast three-hybrid, YBZ-1, SC-Leu-His + 0.5 mM 3-AT, 4 days). Conditions: tags: N-Gal4 AD-HA kept; label: inside an RPR1-promoter hybrid RNA with tandem MS2 sites; ssRNA.
Outline: (§1)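 Pumilio-1 PUF domain libraries, randomized (NNK) at the three base-contacting residues of each repeat, were co-expressed with matching RNA elements from a centromeric plasmid in strain YBZ-1 (LexA–MS2 coat fusion, HIS3 reporter). Transformants were plated on SC-Leu (input) and SC-Leu-His + 0.5 mM 3-AT (selection) for four days, and repeat regions were PCR-amplified and Illumina-sequenced. The interaction score is the log2 change in variant frequency from input to selection, with pseudocount 1 where absent.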

| Sequence | binding signal |
| --- | --- |
| GGCUAGAACUAGUGGAUCCCCCGGCGCCCGGCGGCUCGAGCCCGGGUAAGUGUAAAUAGUCUGCAUGCCGCCGGGCGCCAUGCCUGCAGGUCGACUCUAGAAAACAUG | 2.29 log2 enrichment (interaction score) |
| GGCUAGAACUAGUGGAUCCCCCGGCGCCCGGCGGCUCGAGCCCGGGUAAGUGUGAAUAGUCUGCAUGCCGCCGGGCGCCAUGCCUGCAGGUCGACUCUAGAAAACAUG | 1.88 log2 enrichment (interaction score) |
| GGCUAGAACUAGUGGAUCCCCCGGCGCCCGGCGGCUCGAGCCCGGGUAAGUGUUAAUAGUCUGCAUGCCGCCGGGCGCCAUGCCUGCAGGUCGACUCUAGAAAACAUG | 4.04 log2 enrichment (interaction score) |
| GGCUAGAACUAGUGGAUCCCCCGGCGCCCGGCGGCUCGAGCCCGGGUAAGUGUCAAUAGUCUGCAUGCCGCCGGGCGCCAUGCCUGCAGGUCGACUCUAGAAAACAUG | 5.48 log2 enrichment (interaction score) |

These sequences were tested against PUM1 PUF domain R3-SRR (Homo sapiens, UniProt Q14671 828-1176, C935S;Q939R) in the same assay as above. Conditions: tags: N-Gal4 AD-HA kept; label: inside an RPR1-promoter hybrid RNA with tandem MS2 sites; ssRNA.
Outline: as §1

| Sequence | binding signal |
| --- | --- |
| GGCUAGAACUAGUGGAUCCCCCGGCGCCCGGCGGCUCGAGCCCGGGUAAGUGUAAAUAGUCUGCAUGCCGCCGGGCGCCAUGCCUGCAGGUCGACUCUAGAAAACAUG | 0.87 log2 enrichment (interaction score) |
| GGCUAGAACUAGUGGAUCCCCCGGCGCCCGGCGGCUCGAGCCCGGGUAAGUGUAAGUAGUCUGCAUGCCGCCGGGCGCCAUGCCUGCAGGUCGACUCUAGAAAACAUG | 2.24 log2 enrichment (interaction score) |
| GGCUAGAACUAGUGGAUCCCCCGGCGCCCGGCGGCUCGAGCCCGGGUAAGUGUAAUUAGUCUGCAUGCCGCCGGGCGCCAUGCCUGCAGGUCGACUCUAGAAAACAUG | 3.98 log2 enrichment (interaction score) |
| GGCUAGAACUAGUGGAUCCCCCGGCGCCCGGCGGCUCGAGCCCGGGUAAGUGUAACUAGUCUGCAUGCCGCCGGGCGCCAUGCCUGCAGGUCGACUCUAGAAAACAUG | 3.34 log2 enrichment (interaction score) |

Each sequence was assayed against PUM1 PUF domain R4-CPV (Homo sapiens, UniProt Q14671 828-1176, N971C;H972P;Q975V) in the same assay as above. Conditions: tags: N-Gal4 AD-HA kept; label: inside an RPR1-promoter hybrid RNA with tandem MS2 sites; ssRNA.
Outline: as §1

| Sequence | binding signal |
| --- | --- |
| GGCUAGAACUAGUGGAUCCCCCGGCGCCCGGCGGCUCGAGCCCGGGUAAGUGUAAAUAGUCUGCAUGCCGCCGGGCGCCAUGCCUGCAGGUCGACUCUAGAAAACAUG | 1.1 log2 enrichment (interaction score) |
| GGCUAGAACUAGUGGAUCCCCCGGCGCCCGGCGGCUCGAGCCCGGGUAAGUGUAUAUAGUCUGCAUGCCGCCGGGCGCCAUGCCUGCAGGUCGACUCUAGAAAACAUG | 2.93 log2 enrichment (interaction score) |
| GGCUAGAACUAGUGGAUCCCCCGGCGCCCGGCGGCUCGAGCCCGGGUAAGUGUACAUAGUCUGCAUGCCGCCGGGCGCCAUGCCUGCAGGUCGACUCUAGAAAACAUG | 1.61 log2 enrichment (interaction score) |
